Compound activity (PubChem)
RORgamma inh – inhibitors of mouse ROR gamma transcriptional activity; P51450; Drosophila S2 Gal4-RORgamma UAS-luciferase reporter, 20 h; 310,000 tested, 5.4% active; Potency, µM (top dose mostly 53.6 µM), for the others: at the top dose activity change, negative = inhibition, hits mostly inhibitors; also: nearly all actives have a fitted effect of over 60% in size
Target sequence (P51450 whole entry, looked up, the tested form may be a part): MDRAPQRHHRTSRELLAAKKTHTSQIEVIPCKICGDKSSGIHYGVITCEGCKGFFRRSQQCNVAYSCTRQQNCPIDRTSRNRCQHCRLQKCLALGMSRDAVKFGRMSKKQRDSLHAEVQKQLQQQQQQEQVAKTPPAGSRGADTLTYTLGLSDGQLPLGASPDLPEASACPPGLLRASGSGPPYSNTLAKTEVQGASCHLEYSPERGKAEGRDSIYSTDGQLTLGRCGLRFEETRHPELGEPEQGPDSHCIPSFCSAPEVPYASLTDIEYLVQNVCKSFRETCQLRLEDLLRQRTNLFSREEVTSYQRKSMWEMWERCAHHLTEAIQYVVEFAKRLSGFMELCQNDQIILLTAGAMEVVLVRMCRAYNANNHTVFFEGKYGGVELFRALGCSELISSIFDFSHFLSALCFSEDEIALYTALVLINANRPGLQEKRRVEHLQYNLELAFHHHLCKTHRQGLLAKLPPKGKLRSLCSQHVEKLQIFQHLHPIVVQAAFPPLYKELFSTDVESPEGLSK
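A Gal4/UAS one-hybrid system in insect cells: metallothionein-promoter Gal4–ROR gamma fusion plus Photinus luciferase reporter. Copper sulfate 700 uM final, 20 hr ambient incubation, luminescent detection after 10 min with reagent.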
DT40 TDP1 CPT – growth inhibition of DT40 Tdp1-/-;hTDP1 cells with camptothecin (screen for TDP1 inhibitors) | chicken DT40 Tdp1-/-;hTDP1 cells + 20 nM CPT, ATP luminescence, 48 h | Potency, µM (doses to about 46.2 µM), for the others: at the highest dose activity change, negative = growth inhibition, usual class: inhibitors | 420,000 tested, 12% active; also: nearly all actives have a fitted effect of over 55% in size
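Chicken DT40 Tdp1-/- cells stably complemented with human TDP1 were seeded at 400 cells/well in medium containing 20 nM camptothecin, exposed to pin-transferred compounds, and grown at 37 °C for at least 48 hr. Viability was read as ATP luminescence.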
TDP1 cell noCPT – qHTS for Inhibitors of human tyrosyl-DNA phosphodiesterase 1 (TDP1): qHTS in cells in absence of CPT | DT40 Tdp1-/- hTDP1 cells, no CPT, ATP luminescence, 48 h | Potency, µM (series often up to 46.2 µM), inactives show at the top dose activity change, negative = growth inhibition, most hits filed as inhibitors | 420,000 tested, 15% active; also: nearly all actives have a fitted effect of over 55% in size
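DT40 Tdp1-/-;hTDP1 cells, no CPT (DMSO vehicle only), 400 cells/well; compounds pin-transferred; ≥48 hr, 37 °C; CellTiter-Glo 30 min RT dark, luminescence read.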
12-LOX inh – ALOX12 (human) lipoxygenase inhibition. P18054. AID 1671190. purified 12hLO, xylenol orange hydroperoxide absorbance. 580,000 tested, 1.1% active. Potency, µM (series often up to 108 µM), for the others: at the highest dose activity change, negative = inhibition, most hits filed as inhibitors
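Purified human 12hLO at 150 nM in 25 mM Hepes, 0.01% Triton X-100, pH 7.0, preincubated 15 min at room temperature with compound. Reaction started with 40 uM arachidonic acid, 30 min at room temperature. Hydroperoxide measured by Fe-xylenol orange, 573/405 nm absorbance ratio.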
Gal4-VP16 FLuc – counter-screen for ROR gamma inhibitors: Gal4-VP16 reporter; Potency, µM (top dose mostly 53.6 µM), inactives show top-dose activity, negative = inhibition, most hits filed as inhibitors; 310,000 tested, 3.5% active; Drosophila S2 Gal4-VP16 UAS-luciferase, luminescence, 20 h;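 also: Gal4-VP16 expression switched on by copper sulfate through the metallothionein promoter; nearly all actives have a fitted effect of over 50% in size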
ELG1 DNA repair – blocks ELG1-dependent DNA repair in HEK293T cells | HEK293T ELG1-luciferase reporter, luminescence, 16 h; DNA damage induced by 5-fluorouridine | Potency, µM (series often up to 46.1 µM), without a hit: at the highest dose activity change, negative = inhibition, most hits filed as inhibitors | 330,000 tested, 2.3% active | AID 504467; also: nearly all actives have a fitted effect of over 55% in size
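HEK293T cells expressing luciferase-tagged ELG1 (2,000/well) received 5-Fluorouridine plus compound or DMSO for 16 hr at 37 °C. Luciferase was read by ONE-Glo luminescence after 30 min at room temperature.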
Starred values were filed as active, the others as inactive; ? = inconclusive; . = not tested or not shown; [ ] = remark or other dose. This is a sample that favours compounds with a hit; in the whole collection about 15% have one here. Calls follow the shape of the dose curve; as a rule, active = well fitted curve in the direction sought with a large enough effect; inconclusive = small, poorly fitted or top-dose-only effect, or another doubt; inactive = no such curve, though single readings can be large; an effect the other way counts as inactive or inconclusive. % is scaled to controls: 0 for no effect and ±100 for the full control effect; potency is read from the fitted curve at half-maximal effect.

SMILES	RORgamma inh	DT40 TDP1 CPT	TDP1 cell noCPT	12-LOX inh	Gal4-VP16 FLuc	ELG1 DNA repair
Cc1cccc(OCC(=O)Nc2ccc(NC(=O)c3ccccc3)cc2)c1	-6%	6%	-1%	-13%	5%	-5%
Cc1ccc2c(c1)sc(C)[n+]2CCCS(=O)(=O)[O-]	2%	-1%	-6%	?	4%	15%
Nc1[nH]c(C(=O)c2ccc(Br)cc2)c(-c2ccc(Br)cc2)c1C(=O)NCCc1c[nH]c2ccccc12	.	?	18µM*	-49%	.	.
CCOC(=O)C1=C(N)OC2=C(C(=O)CCC2)C1c1ccc(Cl)cc1 (centres undefined)	.	.	.	-78%	.	.
C(=N\Nc1nc2ccccc2[nH]1)/c1c[nH]c2ccccc12	3.5µM*	?	16µM*	?	10µM*	?
Cc1ncsc1C(=O)N(Cc1ccccc1)C1CC1	.	.	.	9%	.	.
Cc1noc(C)c1S(=O)(=O)N1CCCC(Cc2noc(-c3ccncc3)n2)C1 (centres undefined)	.	.	.	19%	.	.
C=CCn1c(=O)c2ccccc2n2c(SCC(=O)O)nnc12	8%	4%	4%	-100%	5%	4%
CC(=O)Nc1ccc(NC(=O)C2(C)CC2(Cl)Cl)cc1Cl (centres undefined)	.	.	.	12%	.	.
Cn1c(=O)c2c(nc(NCc3ccccc3)n2C)n(C)c1=O	1%	?	-18%	0%	-2%	-27%
Cc1cc(C)nc(SCCCNCc2ccc(Br)cc2)n1	?	?	21µM*	?	?	?
CCn1c(-c2cccc(Cl)c2)n[nH]c1=S	6.3µM*	-25%	1%	28µM*	11µM*	3%
O=C(NCCN1CCN(C(=O)c2c(F)cccc2F)CC1)C(=O)Nc1ccc(Cl)cc1	.	?	?	-1%	.	7.3µM*
COc1ccccc1-c1nnc(NC(=O)C(C)SC2=NCCS2)s1 (centres undefined)	13µM*	21µM*	?	13%	?	?
Cc1nc2ncccn2c1-c1csc(Nc2ccc(N(C)C)cc2)n1	-14%	0.0052µM*	0.018µM*	?	8%	?
Clc1ccc(/C=C/c2ccc3ccccc3n2)cc1Cl	.	6.3µM*	3.5µM*	.	.	.
Cn1c(=O)n(C)c2cc([N+](=O)[O-])c(N3CCN(S(=O)(=O)c4ccc5ccccc5c4)CC3)cc21	?	16µM*	?	8%	-9%[0.365 µM]	-15%
CCC(=O)Nc1ccc(C(=O)OCc2ccc(Cl)c(Cl)c2)cc1	?	7%	-26%	-2%	-11%	13%
Cc1ccc(-c2nnn3c2nc(NCCc2ccc(Cl)cc2)c2ccccc23)cc1	.	4%	-16%	?	.	.
Cc1nn(CCC#N)c(N)c1C1(O)C(=O)Nc2c(Cl)cc(Cl)cc21 (centres undefined)	?	16µM*	3.7µM*	9%	-7%	12%
O=C(NCCc1cnc[nH]1)[C@@H]1C[C@H]2C(=O)NCCCCCCN(S(=O)(=O)c3cccs3)[C@H]2C1	.	.	.	0%	.	.
CN(CCOc1ccc(F)cc1)Cc1ccccc1	4%[1.91 µM]	1%	0%	?	12%	15%
O=C(c1ccc(Cl)cc1)c1c[nH]c(C(=O)C(Cl)(Cl)Cl)c1	-26%	12µM*	12µM*	?	-3%	9%
Cc1ccc(-n2c(SCC(=O)NC(C)c3cc4ccccc4o3)nnc2N2CCOCC2)cc1 (centres undefined)	.	.	.	0%	.	.
CCC1=C(C(=O)OC)C(c2ccccc2)N2C(CC(=O)NCc3cccc(F)c3)=CSC2=N1 (centres undefined)	.	.	.	-7%	.	.
CC(=O)N1Cc2cc(C(=O)NCC(F)(F)F)nc(-c3cccc(-c4cccnc4)c3)c2[C@@H]1CCO	.	6.5µM*	5.8µM*	1%	.	.
Cc1ccc(NC(=O)C2CCN(S(=O)(=O)c3cccc4nonc34)CC2)nc1	28%	-6%	-15%	-12%	6%	21µM*
O=C(COc1ccc2c(c1)OCO2)Nc1nccs1	10µM*	-4%	-25%	0%	?	?
COc1ccc(Cl)cc1NC(=O)CN1CCc2ccccc2C1	.	-30%	-4%	20%	.	?
COc1ccc(C(=O)C[n+]2ccc(N(C)C)cc2)cc1	22%	?	16µM*	221%	-4%	0%
